In the supplement of paper PMC6555819:

Experiments:
Assay in all cases: PBM binding z-score (relative to random genomic background probes); higher = stronger binding; sequences stand for … in GC…GCGATTGACAGCGTAGAATGAAGG
[1] = system: FXR:RXRa (NR concentration 270 nM, RXRa partner concentration 90 nM)
In short: (§1)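 Binding z-scores take random background probes as their reference. They come from custom Agilent 4×180K protein-binding microarrays incubated 1 h with ligand-free nuclear receptor dimers, with antibodies against each partner (one per run) detecting binding. Scanned fluorescence was regression-normalized.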

[2] = system: LXRa:RXRa (NR concentration 270 nM, RXRa partner concentration 90 nM)
In short: as §1

[3] = system: LXRa homodimer (NR concentration 270 nM)
In short: as §1

[4] = system: LXRb:RXRa (NR concentration 270 nM, RXRa partner concentration 90 nM)
In short: as §1

[5] = system: LXRb homodimer (NR concentration 270 nM)
In short: as §1

[6] = system: PPARa:RXRa (NR concentration 270 nM, RXRa partner concentration 90 nM)
In short: as §1

[7] = system: PPARg:RXRa (NR concentration 180 nM, RXRa partner concentration 90 nM)
In short: as §1

[8] = system: PPARg:RXRa 270nM:90nM, anti-RXR (NR concentration 270 nM, RXRa partner concentration 90 nM)
In short: as §1

[9] = system: PPARg:RXRa 30nM:10nM, anti-RXR (NR concentration 30 nM, RXRa partner concentration 10 nM)
In short: as §1

[10] = system: PPARg:RXRa 90nM:30nM, anti-RXR (NR concentration 90 nM, RXRa partner concentration 30 nM)
In short: as §1

[11] = system: PPARg:RXRa DBDmut IVT, anti-RXR (DBD mutation: RXRa K156A/R161A, NR concentration 270 nM, RXRa partner concentration 90 nM)
In short: as §1

[12] = system: PPARg:RXRa IVT, anti-PPARg (NR concentration 270 nM, RXRa partner concentration 90 nM)
In short: as §1

[13] = system: PPARg DBDmut:RXRa IVT, anti-PPARg (DBD mutation: PPARg1 K132A/R137A, NR concentration 270 nM, RXRa partner concentration 90 nM)
In short: as §1

[14] = system: PPARg DBDmut IVT, anti-PPARg (DBD mutation: PPARg1 K132A/R137A, NR concentration 270 nM)
In short: as §1

[15] = system: PPARg homodimer (NR concentration 180 nM)
In short: as §1

[16] = system: PXR:RXRa (NR concentration 270 nM, RXRa partner concentration 90 nM)
In short: as §1

[17] = system: PXR homodimer (NR concentration 270 nM)
In short: as §1

[18] = system: RARa:RXR (NR concentration 270 nM, RXRa partner concentration 90 nM)
In short: as §1

[19] = system: RARa homodimer (NR concentration 270 nM)
In short: as §1

[20] = system: RARb:RXRa (NR concentration 270 nM, RXRa partner concentration 90 nM)
In short: as §1

| Sequence | PBM binding z-score [1] | PBM binding z-score [2] | PBM binding z-score [3] | PBM binding z-score [4] | PBM binding z-score [5] | PBM binding z-score [6] | PBM binding z-score [7] | PBM binding z-score [8] | PBM binding z-score [9] | PBM binding z-score [10] | PBM binding z-score [11] | PBM binding z-score [12] | PBM binding z-score [13] | PBM binding z-score [14] | PBM binding z-score [15] | PBM binding z-score [16] | PBM binding z-score [17] | PBM binding z-score [18] | PBM binding z-score [19] | PBM binding z-score [20] |
| --- | --- | --- | --- | --- | --- | --- | --- | --- | --- | --- | --- | --- | --- | --- | --- | --- | --- | --- | --- | --- |
| ATATGTAGGTTAGCTGCGGTCATTCAGACTAGGC | 1.46 | 5.96 | 4.17 | 2.56 | 0.134 | 2.82 | 3.47 | 3.02 | 0.942 | 2.27 | 6.89 | 6.05 | 1.21 | 1.12 | 0.698 | 3.39 | 0.151 | 1.21 | 0.221 | 1.88 |
| GCTGCTATGTCAACTGATGGTCAGCTAAAGCTCG | -0.296 | -0.497 | -0.849 | -0.37 | -0.729 | -0.283 | -0.143 | -0.387 | -0.655 | -0.456 | 0.616 | -0.0594 | -1.42 | -1.27 | -1.18 | -0.32 | -0.913 | -0.149 | -1.19 | 0.753 |
| TCTACTAGTTGATTAGGGCAACCGAAACAGCGGA | -0.0181 | -0.4 | -0.422 | 0.0832 | -0.553 | 0.777 | 0.366 | 1.66 | 3.06 | 2.31 | 1.59 | 1.11 | -0.0224 | -0.068 | -0.343 | 0.00114 | -0.203 | 0.226 | -0.458 | 0.694 |
| TCTTGTAGATCAAGCAGGGTAAGAAAGCCTGAGT | 0.561 | -0.0537 | -0.634 | 0.0919 | -0.511 | 0.15 | -0.37 | 1.08 | 2.34 | 1.6 | 1.7 | 0.481 | -0.108 | -0.000734 | -0.854 | 0.136 | -0.0302 | 0.246 | -0.676 | -0.148 |
| TTACCAAGGTGATGGTCGTTGATCCCTCTGTAGA | 0.274 | 0.0639 | -0.222 | 0.219 | -0.598 | 0.442 | -0.08 | 0.334 | 0.217 | 0.0112 | 1.08 | 1.23 | -0.135 | 0.288 | 0.359 | -0.171 | -0.42 | 0.272 | 0.249 | 0.312 |
| TCATATAGGTAAAAGGTGCAAGTCGGTGTGGTAA | 1.29 | 1.09 | 0.188 | 1.25 | 0.0143 | 3.34 | 5.37 | 5.97 | 5.85 | 6.52 | 4.71 | 3.76 | 0.923 | 0.831 | 1.63 | 0.954 | 0.487 | 0.733 | 1.23 | 0.917 |
| TAGCCTAGGTCATGGGCCAGGATACCACGCGAAC | 4.32 | 3.44 | 0.422 | 2.16 | -0.43 | 4.16 | 3.93 | 3.93 | 1.12 | 2.85 | 1.37 | 3.45 | 0.121 | 0.0645 | 0.888 | 1.54 | -0.528 | 2.52 | -0.123 | 3.8 |
| CCTACTGGGCCACAGGTCATTGATTCCAATGCTC | 1.51 | 1.55 | 1.48 | 2.12 | 0.443 | 4.11 | 8.34 | 7.57 | 6.11 | 7.68 | 4.78 | 5.99 | -0.262 | -0.356 | 1.06 | 1.75 | 0.334 | 2.03 | -0.37 | 2.26 |
| TCTATTAGGTGATTAGGGCAACCGAAACAGCGGA | 0.654 | 0.587 | 0.0646 | 0.425 | 0.526 | 1.86 | 2.13 | 2.98 | 3.56 | 2.97 | 4.87 | 4.81 | 2.12 | 1.04 | 0.876 | 0.422 | 0.211 | 0.593 | 0.993 | 1.37 |
| ATCTCTATGTAAAAGTTCAGTGAATCCCGAGGAT | 0.48 | 1.17 | 1.3 | 0.915 | 0.829 | 2.49 | 3.27 | 4.6 | 3.31 | 4.95 | -0.373 | 1.21 | 1.18 | 0.786 | 1.41 | 1.78 | 1.21 | 1.08 | 0.424 | 2.23 |
| CTCGAAAGGTCGTGTTCAGGTGAGTATACCAAAC | 4.67 | 3.64 | 0.232 | 3.31 | 0.113 | 4.76 | 2.42 | 3.38 | 0.878 | 2.07 | 0.51 | 1.95 | 0.275 | 1.56 | 1.51 | 3.14 | 0.411 | 3.85 | 0.304 | 3.78 |
| TTACCAAGGTGAGCTGAGGTCGTAGATCCAACTC | 2.54 | 0.614 | -0.687 | 0.401 | -1.29 | 1.78 | 0.268 | 0.85 | -0.191 | 0.588 | 0.925 | 1.67 | -0.714 | -0.674 | -0.332 | 4.2 | -0.58 | 2.1 | -0.84 | 1.85 |
| TCTAGTTGGTCAAAGGTCACCCACTCGAAATGCG | 5.47 | 5.45 | 3.51 | 5.12 | 1.68 | 6.36 | 11.3 | 9.99 | 10.9 | 12.3 | 3.63 | 6.67 | 1.96 | 2.09 | 6.47 | 6.1 | 1.35 | 7.69 | 3.37 | 4.9 |
| ACTAGCAGGGCAAGGGTCACTCAAGATTAGTCCG | 2.88 | 2.84 | 0.175 | 2.76 | -0.693 | 4.79 | 8.91 | 7.48 | 7.19 | 7.64 | 2.1 | 4.69 | -0.137 | -0.877 | 1.91 | 3.4 | -0.121 | 4.49 | 0.318 | 3.46 |
